One test concerns Streptococcus suis HE06. Kind of test: percent growth relative to DMSO control; higher = less growth inhibition. As to conditions: 10 µM; incubation time 18 h. The procedure: (§1)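 CLSI broth microdilution: 5x10^4 CFU of Streptococcus suis (strain P1/7 or HE06) incubated with 10 µM Pathogen Box compound in cation-adjusted Mueller Hinton broth, 37 °C, 5% CO2, 18 h. Growth read as OD600 and expressed as percent of the DMSO-treated control (100%); mean ± SD of three independent experiments.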

Another test has as its system Streptococcus suis P1/7. Described as above. The following applies: 10 µM; incubation time 18 h. As to the method: as §1

± gives the standard deviation.

Regarding `Nc1nccc2ccc(-c3ccc4nccn4c3)cc12`, the percent growth is 85.8 ± 25% in the test with Streptococcus suis HE06 and 61.4 ± 20% in the test with Streptococcus suis P1/7.

Regarding `CCCCN(CCCC)c1c(C#N)cc(S(=O)(=O)Nc2ccccc2)cc1C#N`, the percent growth with Streptococcus suis HE06 is 86.6 ± 25%; in the test with Streptococcus suis P1/7 it was 69.8 ± 27%.

Turning to `N=C(N)Nc1ccc(-c2ccc(-c3ccc(NC(=N)N)cc3Cl)o2)c(Cl)c1`, the percent growth in the test with Streptococcus suis HE06 is 22.2 ± 37%; with Streptococcus suis P1/7, 23.2 ± 34%.

On to `N#Cc1nc(-c2ccccc2F)oc1NCCc1ccccc1`, for which the percent growth in the test with Streptococcus suis HE06 came to 113 ± 30%; in the test on Streptococcus suis P1/7, 98.7 ± 25%.

Turning to `CCN(CC)C(=O)N1CCN(C)CC1`, the values for the percent growth with Streptococcus suis HE06 and in the test with Streptococcus suis P1/7 were 92.6 ± 6.9% and 91.1 ± 17%, respectively.

With `Brc1c(-c2ccc3c(c2)OCO3)nc2ncccn12`, the percent growth came out at 95.7 ± 6.9% in the test on Streptococcus suis HE06 and 85.8 ± 20% in the test on Streptococcus suis P1/7.

Regarding `Cc1cnc(N2CCN[C@@H](Cc3ccccc3)C2)nc1Oc1ccc(-n2ccnc2)cc1`, the percent growth came to 98.9 ± 9.1% with Streptococcus suis HE06 and 109 ± 29% in the test on Streptococcus suis P1/7.

In the case of `c1ccc(-c2cc(N3CCCCC3)c3ccccc3n2)nc1`, the percent growth with Streptococcus suis HE06 worked out at 0.646 ± 1.1%; in the test on Streptococcus suis P1/7, 0.354 ± 0.61%.

With `C[C@]1(O)C[C@@H](c2nc(-c3ccc4ccc(-c5ccccc5)nc4c3)c3c(N)nccn32)C1`, the figures for the percent growth in the test with Streptococcus suis HE06 and in the test on Streptococcus suis P1/7 were 81.6 ± 9.1% and 97 ± 18%, respectively.

Take `c1ccc2c(c1)CN(CC1CC1)CC1(CCN(Cc3c[nH]c4cnccc34)CC1)O2`: the percent growth in the test with Streptococcus suis HE06 is 85.1 ± 15%; in the test on Streptococcus suis P1/7 it was 91.8 ± 5.5%.

In the case of `CC(Oc1cccc(Cl)c1)C(=O)Nc1ccc2oc(-c3ccncc3)nc2c1` (stereo unspecified), the percent growth in the test with Streptococcus suis HE06 amounted to 75.2 ± 17%; with Streptococcus suis P1/7, 77.5 ± 2.9%.

For the compound `O=C(NCCc1c[nH]c2ccccc12)c1cc2ccccc2oc1=O`, the percent growth with Streptococcus suis HE06 stood at 104 ± 6%; with Streptococcus suis P1/7 it was 74.1 ± 8.7%.

As to `OCCc1ccc(Nc2nccc(-c3nnc4ccccn34)n2)cc1`, the percent growth with Streptococcus suis HE06 came out at 92.9 ± 6.6%; in the test with Streptococcus suis P1/7, 88.5 ± 13%.

With `CNc1nnc(Sc2cnn(-c3ccccc3)c(=O)c2Cl)s1`, the percent growth with Streptococcus suis HE06 was determined as 81.9 ± 1.8%; in the test on Streptococcus suis P1/7 it was 110 ± 52%.

Regarding `O=C(C1CCN(c2nnnn2-c2ccccc2)CC1)N1CCc2ccccc2C1`, the percent growth in the test with Streptococcus suis HE06 was 86.9 ± 28%; in the test on Streptococcus suis P1/7, 62.4 ± 21%.

`O=C(c1ccco1)N(CCCn1ccnc1)c1nc2c(Cl)cccc2s1`: the percent growth in the test with Streptococcus suis HE06 turned out to be 36.6 ± 38%; in the test on Streptococcus suis P1/7, 34.1 ± 59%.

As for `Cc1ccc2cc(C3NC(=O)c4ccccc4N3)c(Cl)nc2c1` (stereo unspecified), the figures for the percent growth in the test with Streptococcus suis HE06 and in the test on Streptococcus suis P1/7 were 72.4 ± 16% and 116 ± 46%, respectively.

As to `O=C(NC1CC1)c1ccc(CSCc2ccccc2Cl)o1`, the figures for the percent growth with Streptococcus suis HE06 and in the test on Streptococcus suis P1/7 were 83.2 ± 21% and 65.8 ± 24%, respectively.

Regarding `CC(=O)N1CCN(c2ccc(Oc3ccc(Cl)cc3O)cc2)CC1`, the percent growth in the test with Streptococcus suis HE06 came out at 142 ± 58%; with Streptococcus suis P1/7, 95.7 ± 30%.

Take `Cc1ccc(-c2cc(C(=O)Nc3cccnc3)c3cc(Br)ccc3n2)cc1`: the percent growth worked out at 99.1 ± 11% in the test with Streptococcus suis HE06 and 69.7 ± 1.4% in the test on Streptococcus suis P1/7.

Take `O=C(OCc1ccccc1)N1CCC(c2cc(-c3ccncc3)c(-c3ccc(F)cc3)[nH]2)CC1`: the percent growth in the test with Streptococcus suis HE06 came to 126 ± 61%; in the test on Streptococcus suis P1/7 it was 92 ± 13%.

Turning to `COc1ccc(C2=NCCN2)cc1-c1cn(-c2cccc(C3=NCCN3)c2)nn1`, the percent growth stood at 99.9 ± 10% in the test on Streptococcus suis HE06 and 87.9 ± 21% in the test with Streptococcus suis P1/7.

As to `CC1CCCN(C(=O)C(C)Nc2cc(Cl)ccc2N2CCOCC2)C1` (stereo unspecified), the figures for the percent growth in the test on Streptococcus suis HE06 and in the test with Streptococcus suis P1/7 were 92 ± 11% and 94.4 ± 32%, respectively.

The values are drawn from the supplement of paper PMC7866885, “A novel bicyclic 2,4-diaminopyrimidine inhibitor of Streptococcus suis dihydrofolate reductase” (PeerJ, 2021).
